Screening results (PubChem BioAssay)
Many of the other results were omitted from the sample, so hits are more common in it than they were.
RmlC RmlD mix: RmlC and RmlD coupled enzyme inhibitors, primary screen, biochemical, 384-well, compound mixtures, retest. RmlC/RmlD coupled enzyme inhibition, 384-well mixture HTS. inhibition, % at 5.5 µM. 0.39% of 110,000 active; in the data active = inhibition above about 30%, passing the limit was not always enough
RT RNaseH block: HIV-1 RT RNase H inhibitors, primary screen, biochemical, fluorescence | 1.9% of 65,000 active | RT-RNase H RNA/DNA duplex cleavage | inhibition, % at 10 µM | Gag-Pol polyprotein (Human immunodeficiency virus type 1 group M subtype B (isolate … | AID 565, 2006; in the data active = inhibition above about 50%
RmlCD fluor art: counter-screen for RmlC/RmlD inhibitors: fluorescence artifact, dose response, artefact control, biochemical. 96% of 360 active. RmlC/RmlD assay fluorescence artifact counter-screen. shares compounds with RmlC RmlD mix. calls only. AID 1696, 2009; call rule not given here;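 also: compound alone with no enzyme and no substrates present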
Active calls of the source: *; i = inactive; . = no result given; + = active, no number.

SMILES | RmlC RmlD mix | RT RNaseH block | RmlCD fluor art
COc1ccc(-c2cc(C(=O)O)c3c(C)nn(-c4ccccn4)c3n2)cc1 | 27.8 | . | .
CCCCC1=CC2=C(c3ccco3)C(=O)C(C)(OC(=O)c3ccc(OC)cc3)C(=O)C2=CN1C1CCCCC1 (stereo not given) | 1.2 | . | .
CCSc1nnc(NC(=O)c2cc3c(s2)CCCC3)s1 | -7.0 | 11.4 | .
O=S(=O)(c1ccccc1)N1CCN(S(=O)(=O)c2ccccc2)C1 | 7.8 | -8.6 | .
O=C(CNC(=O)c1ccc(Cl)cc1)NCCCn1ccnc1 | 10.3 | -6.1 | .
Cc1cc(C)c(C#N)c(SCC(=O)CC(=O)OC(C)C)n1 | 55.5* | -0.6 | +
C#CCNC(=O)C1=C[C@@H](C2CC2)[C@H](CCCO)[C@@H](OCC)O1 | -9.0 | . | .
Cc1ccc(C)c(N2CCN(C(=O)CNS(=O)(=O)c3cccs3)CC2)c1 | 101.8 | . | .
CCOC(=O)c1cc(C(=O)OCC)c2ccccn2c1=O | 70.7* | . | +
c1csc(-c2csc3nc(CN4CCOCC4)nc(NCc4ccc5c(c4)OCO5)c23)c1 | 9.9 | -41.5 | .
O=C(Nc1ccc(-n2nncc2-c2ccco2)cc1)c1ccc(F)cc1 | -9.2 | 17.7 | .
Cc1ccc(-c2cn3cccnc3n2)cc1NC(=O)c1ccc(Br)o1 | 69.7* | -8.2 | +
CC(C)(C)c1ccc(Cn2ccc(-c3ccc4c(c3)OCO4)n2)cc1 | -26.6 | . | .
CCOc1cccc2cc(-c3csc(NC(=O)CCC(=O)N4CCC(C)CC4)n3)c(=O)oc12 | + | . | +
COc1cc(NS(=O)(=O)c2ccc(Br)s2)cc(OC)c1 | -3.9 | -16.7 | .
COC(=O)C1=CN(CCCN2CCCC2=O)C=C(C(=O)OC)C1c1ccccc1C(F)(F)F | 68.4* | -3.4 | +
CCOC(=O)C1CCN(C(=O)Nc2ccc(Cl)cc2Cl)CC1 | . | -4.3 | .
Oc1ccc(Cl)cc1C(C#Cc1ccccc1)N1CCOCC1 (stereo not given) | 0.7 | . | .
CCOC(=O)N1CCC(N2Cc3cccc(C(=O)NCc4ccccc4OC)c3C2=O)CC1 | -7.1 | -31.6 | .
CCOC(=O)CN1C=C(c2ccc3ccccc3n2)C(C[N+](=O)[O-])c2ccccc21 (stereo not given) | 46.7* | . | +
Nc1c(S(=O)(=O)c2cccs2)c2nc3ccccc3nc2n1Cc1cccs1 | 12.8 | 4.4 | .
COc1ccc(C#Cc2c(-c3ccsc3)oc3ccc(-c4cc(OC)c(OC)c(OC)c4)cc23)cc1 | 59.7* | . | +
CCN(CC)c1ccc2cc(-c3nc4ccccc4n3C)c(=O)oc2c1 | -63.6 | 5.8 | .
Nc1c(S(=O)(=O)c2cccs2)c2nc3ccccc3nc2n1CC1CCCO1 (stereo not given) | 52.8* | -6.2 | +
CC1CCCN(Cc2cccc(Oc3ccccc3)c2)C1 (stereo not given) | -20.4 | . | .
SMILES | RmlC RmlD mix | RT RNaseH block | RmlCD fluor art
O=Cc1ccc(O)c(O)c1 | -12.2 | . | .
Cc1cc(C(=O)N2CCOCC2)n(-c2ccccc2)n1 | 10.2 | -6.9 | .
O=C(Nc1cc(Oc2ccccc2)cc([N+](=O)[O-])c1)C12CC3CC(C1)CC(n1cnc(Cl)n1)(C3)C2 | 10.6 | . | .
CC(C)CC(NC(=O)C(COC(C)(C)C)NC(=O)C(Cc1ccc(O)cc1)NC(=O)C(CO)NC(=O)C(Cc1c[nH]c2ccccc12)NC(=O)C(Cc1cnc[nH]1)NC(=O)C1CCC(=O)N1)C(=O)N[C@@H](CCCN=C(N)N)C(=O)N1CCCC1C(=O)NNC(N)=O (stereo not given in full) | -8.6 | . | .
Cc1cc(C)c(S(=O)(=O)NNC(=O)C2CCN(Cc3ccccc3)CC2)c(C)c1 | -8.8 | . | .
CCCCNC1=C(Br)C(=O)CC(C)(C)C1 | 5.6 | -7.6 | .
COc1ccccc1N=c1oc2cc(O)ccc2cc1C(N)=O | 40.2* | -25.3 | +
COC(=O)C(NNc1ccccc1)(NC(=O)c1cccc(F)c1)C(F)(F)F (stereo not given) | 8.6 | . | .
CCC(C)c1ccc(O)c(NC(=O)c2cncc(Br)c2)c1 (stereo not given) | -17.2 | 2.8 | .
Nc1ccc(-c2nc3c(Cl)c(N)ccc3[nH]2)cc1 | 116.0* | -4.3 | +
COC(=O)c1sccc1NC(=O)c1ccc(Br)o1 | -2.4 | -32.2 | .
Cc1nc(N2CCCCC2)c2sc(=S)n(C)c2n1 | 5.7 | -11.2 | .
O=C(CSc1nnc(-c2cccs2)n1-c1ccccc1)NCc1ccc2c(c1)OCO2 | 0.7 | -53.1 | .
Cc1ccc(CNC(=O)C2C3C=CC(C3)C2C(=O)O)cc1 (stereo not given) | -16.4 | -3.7 | .
COc1cc(S(=O)(=O)Nc2ccccn2)ccc1F | -9.4 | . | .
Cc1cc(C)c2[nH]c(=O)c(=O)[nH]c2c1 | -4.5 | 9.7 | .
CC(C)c1ccc(-c2c(C#N)c(N)nc(SCC(=O)N3CCCCC3)c2C#N)cc1 | -8.5 | . | .
CCOc1cc2[nH]c(=O)n(CC3CCC(C(=O)NCCCOC)CC3)c(=O)c2cc1OCC (stereo not given) | -5.6 | 0.2 | .
CNC(=O)/C(C#N)=c1\s/c(=C/C(=O)OC)c(=O)n1-c1ccccc1 | -2.8 | . | .
Cc1sc(-n2c(C)cc(/C=C3\SC(=S)NC3=O)c2C)c(C#N)c1C | 0.3 | . | .
CCOC(=O)CC(=O)CSc1nc(CC)c(C)cc1C#N | . | . | +
CCCn1c(SCc2cc(=O)oc3ccc4ccccc4c23)n[nH]c1=O | 10.4 | 12.4 | .
CC[C@H](C)[C@@H](C(=O)N1CCNCC1)n1cc([C@@H](N)CO)nn1 | -31.3 | . | .
O=C(Nc1ccc2nc(-c3ccccc3)[nH]c2c1)c1ccco1 | -9.6 | . | .
CCN(CC)c1ccc2cc(-c3nc4ccccc4[nH]3)c(=O)oc2c1 | 30.2* | -65.8 | +
SMILES | RmlC RmlD mix | RT RNaseH block | RmlCD fluor art
COc1cc(-c2ccc(NC(=O)CN3CCCCC3)c(OC)c2)ccc1NC(=O)CN1CCCCC1 | . | -2.3 | .
CC(=O)Oc1ccc2ccc(=O)oc2c1 | + | . | +
C/C=C/Cn1c(SCCCc2ccccc2)nc2c1c(=O)[nH]c(=O)n2C | -6.1 | -13.7 | .
CCn1c(C)nc2cc(C(=O)N/N=C(\C)c3ccc(OC)cc3O)ccc21 | . | . | +
Clc1cc(Sc2ccc(Br)cc2)nnc1-c1ccccc1 | 5.3 | . | .
O=C(CCC(=O)c1cccs1)Nc1ccc(F)c(F)c1F | -12.1 | . | .
Cn1cc(C[C@H](NC(=O)OC(C)(C)C)C(=O)N[C@H](CO)Cc2ccccc2)c2ccccc21 | -6.1 | . | .
CC(C)OC(=O)CC(=O)CSc1nc2c(cc1C#N)CCCCC2 | + | . | +
CC(=O)Oc1ccc2cc(-c3nc4ccccc4n3C)c(=O)oc2c1 | . | -1.9 | +
CCOCC(=O)Nc1ccc(-c2cn3cccnc3n2)cc1 | 105.9* | -8.2 | +
CC(C)(C)c1ccc(SCC(N)=O)cc1 | -7.0 | -12.1 | .
c1ccc2nc3c(nc2c1)c1ccccc1n3CCN1CCOCC1 | -1.1 | -29.5 | .
COc1ccc(-c2nc(C#N)c(N3CCOCC3)o2)cc1OC | 26.1 | -19.9 | .
CSc1ccc(-c2c(C#N)c(N)nc3c2CCCC3)cc1 | 33.4* | 3.3 | +
Cc1cc2c(C)c(C)c(=O)[nH]c2cc1N | 45.2* | . | +
CC(C)NS(=O)(=O)c1ccc(OCC(=O)Nc2ccc(F)cc2F)cc1 | 32.1 | . | .
CCOC(=O)c1c(C)nc2sc(C(N)=O)c(N)c2c1-c1ccc(OC)cc1 | -2.1 | . | .
O=S(=O)(Nc1ccc2nc(-c3ccc(Br)o3)[nH]c2c1)c1ccccc1 | 17.2 | 44.6 | .
Nc1ccc(-c2nc3c(Cl)cc(N)cc3[nH]2)cc1 | 49.8* | 2.0 | +
